High-throughput results from PubChem BioAssay.
An excerpt weighted towards active compounds, which were near 21% of everything screened.
Pf growth 96h – P. falciparum growth inhibition at 96 hour, primary screen for plastid delayed-death inhibitors; Potency, µM (titrated, usually from 28.7 µM), hits mostly inhibitors; 320,000 compounds, 6.9% hits; P. falciparum luciferase reporter growth, 96 h; active = well fitted inhibition curve with a large enough effect; inconclusive = small, poorly fitted or top-dose-only effect, or another doubt; inactive = no such curve, though single readings can be large or run the other way
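P. falciparum expressing integrated firefly luciferase, in erythrocytes at 2% hematocrit, 0.05% parasitemia, incubated with compounds 96 h at 37 C, 5% CO2. Growth inhibition read as loss of luminescence; two-generation exposure targets delayed-death apicoplast inhibitors.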
CHX counter – affects cycloheximide protein synthesis inhibition readout, counter-screen | max response, % | 300,000 compounds, 12% hits | cell reporter, cycloheximide protein synthesis inhibition counterscreen; in the data active = max response mostly above about 13%, no sharp cut-off; inactive = mostly below about 14%; also: read at 38.3 µM for the half of the compounds with a filed dose
SARS PLP yeast – SARS-CoV PLP inhibition in yeast. S. cerevisiae expressing SARS-CoV PLpro, growth rescue. 330,000 compounds, 0.19% hits. Potency, µM (highest dose often 32.9 µM), hits mostly activators; also: nearly all actives have a fitted effect of over 55% in size
Shiga toxin inh – inhibitors of Shiga toxin in Vero cells; Vero cells, Shiga toxin protein synthesis inhibition reporter; inhibition, % at 38.7 µM; 290,000 compounds, 9.2% hits; AID 2315; in the data active = inhibition mostly above about 28%, no sharp cut-off; inactive = mostly below about 43%
NS1 function inh – influenza NS1 inhibition; Potency, µM (doses to about 46.1 µM); AID 2326; 270,000 compounds, 0.4% hits; also: actives are rising curves; nearly all actives have a fitted effect of over 50% in size
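OD600 was taken as the measure of yeast growth restored by compound in an NS1-expressing S. cerevisiae strain. Cells had been washed out of glucose medium and diluted 1:100 into galactose -URA medium, pH 6.0.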
Pf growth 48h – P. falciparum growth inhibition at 48 hours (one generation) | P. falciparum luciferase growth in erythrocytes, 48 h | Potency, µM (doses to about 28.7 µM), most hits filed as inhibitors | 310,000 compounds, 5.9% hits; active = well fitted inhibition curve with a large enough effect; inconclusive = small, poorly fitted or top-dose-only effect, or another doubt; inactive = no such curve, though single readings can be large or run the other way
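Compounds are pin-transferred into medium, infected erythrocytes (2% hematocrit, 0.1% parasitemia final) are added, and plates sit one parasite generation at 37 C in 5% CO2. Detection reagent is then added and luminescence measured.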
Each line names hits and unclear results; the compound was inactive in the other large screens. Unless noted, calls follow the shape of the full dose curve.

Nc1cc(N)nc(SCC(=O)c2ccccc2)n1	Pf growth 96h inconclusive, CHX counter 40.0
COC(=O)Nc1ccc(S(=O)(=O)NNC(=O)c2c(O)c3ccccc3n(C)c2=O)cc1	none
COc1ccc(S(=O)(=O)N2CCOCC2)cc1NC(=O)Cn1nnc2ccccc2c1=O	none (no result: NS1 function inh)
CCOC(=O)C(NC(=O)Nc1ccc(Cl)cn1)(Oc1ccccc1)C(F)(F)F (stereo unspecified)	none
CCc1ccc(CCN2C(=O)c3ccccc3C2=O)nc1	CHX counter 25
Cc1ccc(N=C2C(=O)Nc3ccccc32)cc1	none
Cc1cc([N+](=O)[O-])nn1CC(=O)Nc1cnc2ccccc2c1	Pf growth 96h inconclusive (no result: NS1 function inh)
O=C(c1cc2cc(F)ccc2[nH]1)N(Cc1cccnc1)CC1CCCN(C2CCCCC2)C1 (stereo unspecified)	Pf growth 96h inconclusive, Pf growth 48h 2.6µM
Cc1ccc(C(=O)Nc2ccncc2)o1	none (no result: Pf growth 96h)
N#CC1=C2Sc3ccccc3N2CCCC1=O	none
O=C(Cc1ccc(F)cc1)Nc1ccccc1N1CCCC1	none
CC1CCCCC12NC(=O)N(CC(=O)OCC(=O)NC(=O)c1ccccc1)C2=O (stereo unspecified)	none (no result: CHX counter, Shiga toxin inh, NS1 function inh)
COc1ccc(-n2c(SCC(=O)Nc3nccs3)nc3c(c2=O)SC(C)C3)cc1 (stereo unspecified)	Pf growth 96h 1µM, Pf growth 48h 1.7µM
Cc1ccccc1-c1nc(CN(Cc2c(C)nn(C)c2C)C2CC2)c(C)o1	Pf growth 48h 11.7µM
CCCOc1cccc(C(=O)Nc2ccc(Br)cc2F)c1	CHX counter 42, Shiga toxin inh 68
Cc1ccc(NC(=O)CN(C)C(=O)C2CC(=O)N(Cc3ccccc3)C2)cc1 (stereo unspecified)	none
Cc1ccccc1C(=O)N1CCC(C(=O)Nc2ccc(S(=O)(=O)N3CCCC3)cc2)CC1	Pf growth 48h inconclusive (no result: Pf growth 96h)
O=C1N(Cc2cccc(Cl)c2)C[C@@H]2C[C@@H](c3cccn3-c3ccccn3)N3CCC[C@@]123	Pf growth 96h inconclusive, Pf growth 48h 12µM
CCOC(=O)c1cnc2c(C(F)(F)F)cccc2c1NCCCN1CCOCC1	Pf growth 48h 5.2µM
COc1cccc(NC(=S)N2CCC(N(C)CC3CCCO3)CC2)c1 (stereo unspecified)	Pf growth 96h inconclusive
O=C(NCCn1c(C(F)(F)F)nc2ccccc21)[C@H]1CCCN1c1nc(CN2CCCCC2)cs1	Pf growth 96h inconclusive
O=C(/C=C/c1ccc2c(c1)OCCCO2)c1ccc2ccccc2c1O	CHX counter 11.9, Shiga toxin inh 39.6
NC(=O)C1CCN(C(=O)c2ccc(-c3ccccc3Cl)o2)CC1	none (no result: CHX counter, Shiga toxin inh, NS1 function inh)
Cc1csc(NC(=O)c2cc3c(s2)CCCCC3)n1	CHX counter 14.8 (no result: Pf growth 96h)
Cc1ccc(NC(=O)CCC(=O)c2cccs2)cc1F	CHX counter 26.8
CCOC(=O)/C(=C\c1ccccc1)NC(=O)c1ccccc1	CHX counter 19.5
COc1cc(C(C)=O)ccc1OCC(=O)c1cc(C)n(C2CC2)c1C	Pf growth 96h 11.7µM, Pf growth 48h inconclusive
COc1ccccc1-c1ccc(SCC(=O)N2CCOCC2)nn1	Pf growth 48h inconclusive (no result: NS1 function inh)
Cc1ccc(CNC(=O)COC(=O)c2ccc(S(=O)(=O)N3CCCCCC3)cc2)cc1	none (no result: CHX counter, Shiga toxin inh, NS1 function inh)
Cc1sc2ncnc(N3CCN(S(=O)(=O)c4ccccc4)CC3)c2c1C	Pf growth 96h inconclusive, Pf growth 48h 13.1µM (no result: CHX counter, Shiga toxin inh, NS1 function inh)
C/C(=N\Nc1ccc(Cl)c(C(=O)O)c1)c1ccc2c(c1)OCO2	CHX counter 88, Shiga toxin inh active (no result: NS1 function inh)
O=C(N=C1c2ccccc2CN1c1ccc(F)c(Cl)c1)c1cccnc1Cl	Pf growth 96h inconclusive, CHX counter 70, Shiga toxin inh 77
O=C(Nc1ccccc1)c1cc2ccccc2o1	Shiga toxin inh 45.2
CCn1c2ccccc2c2cc(N)ccc21	Pf growth 96h 11.7µM, NS1 function inh inconclusive, Pf growth 48h inconclusive
CCOc1ccc(CN2CCN(C(=O)c3cccc(F)c3)CC2)cc1	none
O=C(Nc1nc(-c2cccs2)cs1)c1ccco1	CHX counter 37, Shiga toxin inh 91
